The results in this text go back to PubChem BioAssay (Tox21).

Where “and” joins values, the source holds several entries; their conditions need not be identical. Equal values may be shown once. Inconclusive results are not listed. The source holds several records for some structures; these can differ, active in one and inactive in another. Calls of active or inactive are those of the source. Calls come from the whole dose curve; as a rule, active = well fitted cell-killing curve with a large enough effect in the repeat runs; inconclusive = weak or mixed curves, or effect the other way; inactive = no such curve, though single readings can be large or run the other way.
% is set by controls: 0 for no effect and ±100 for the full control effect; potency is the fitted concentration of half-maximal effect.

A short description of the assay: qHTS assay for identifying genotoxic compounds that show differential cytotoxicity against isogenic chicken DT40 cell lines with known DNA damage response pathways - wild type cell line (AID 743012). Note: nearly all actives have a fitted effect of over 60% in size. To be noted: DT40 wild type chicken cells viability, CellTiter-Glo, 40 h; series mostly up to 68.4 µM; activity change, negative = cytotoxicity: at the top concentration. The source says:
U.S. Tox21 Program National Center for Advancing Translational Sciences [NCATS] NIH Chemical Genomics Center [NCGC] U.S. Environmental Protection Agency [EPA] National Institutes of Environmental Health Sciences [NIEHS] National Toxicology Program [NTP] U.S. Food and Drug Administration [FDA] Tox21 Assay Overview: DNA repair pathways play a critical role in cellular homeostasis by repairing DNA damage induced by endogenous processes and xenobiotics. Isogenic chicken DT40 cell lines deficient in different DNA repair pathways can be used to identify genotoxic compounds and aid in characterizing the nature of the DNA damage induced. Two DNA repair-deficient cell lines with disrupted genes, Rad54/Ku70 or Rev3, were used to screen the Tox21 10K compound library. Possible genotoxicity was based on the presence of a significant increase in cytotoxicity in one or more of the DNA repair-deficient cell lines compared to that observed in the parental DNA repair-proficient cell line. CellTiter Glo viability assay (Promega, Madison, WI) was used to measure cell viability in these cells after compound treatment. This assay includes the data from the wild type cell line.
Tox21 Assay Protocol Summary: 300 DT40 wild type cells in 5 uL/well were dispensed into white, solid-bottom 1536-well plates using a Multidrop Combi (ThermoFisher Scientific, Waltham, MA) dispenser. After the assay plates were incubated at 37 C/5% CO2 for approximately 0.5 hour, 23 nL of compounds dissolved in DMSO, positive controls or DMSO only was transferred into the assay plate by a pintool work station (Kalypsys, San Diego, CA). The assay plates were incubated at 37 C/5% CO2 for 40 hours. After 5 uL per well of CellTiter-Glo reagent was added into each well of the assay plates, the plates were incubated for 30 min at room temperature and the luminescence intensity of the plates was measured using a ViewLux (PerkinElmer, Shelton, CT) plate reader.
(In general: In qHTS, concentration-response curves come from the screen itself.)
On to `O=C(O)CCn1c2c(c3ccccc31)C[C@H](NS(=O)(=O)c1ccc(F)cc1)CC2`, for which the “activity change, negative = cytotoxicity” value was 11.2% (inactive). Turning to `CCc1ccc(O)c(C(C)(C)C)c1`, the Potency is 43.3 µM (active). Still for that read-out and setting: the figure for `CNC(=O)c1cc(Oc2ccc(NC(=O)Nc3ccc(Cl)c(C(F)(F)F)c3)cc2)ccn1` is 4.73 µM (active); for `O=C1c2c(O)ccc(O)c2C(=O)c2c(NCCNCCO)ccc(NCCNCCO)c21` it is 0.0072 µM (active); for `CCN=c1cc2oc3cc(NCC)c(C)cc3c(-c3ccccc3C(=O)OCC)c-2cc1C` it is 484 nM (active) and 172 nM (active). On the same count and under the same terms, the figure for `Cc1nc(Nc2ncc(C(=O)Nc3c(C)cccc3Cl)s2)cc(N2CCN(CCO)CC2)n1` is 5.96 µM (active); for `CC(C)(C)c1cc(/C=C2\SC(=N)NC2=O)cc(C(C)(C)C)c1O` it is 43.3 µM (active). Still for that read-out and setting: to `COc1cc(C=C2CCC/C(=C\c3ccc(O)c(OC)c3)C2=O)ccc1O` belongs 8.41 µM (active); to `Cc1cc2c(C(C)C)c(O)c(O)c(C=O)c2c(O)c1-c1c(C)cc2c(C(C)C)c(O)c(O)c(C=O)c2c1O`, 10.6 µM (active). As for `CCc1cccc(C)c1`, the “activity change, negative = cytotoxicity” value was 7.98% [at 95 µM] (inactive). `CCN(CC)c1ccc(N)cc1`: the Potency was 5.6 µM (active). Still for that read-out and setting: the figure for `Cc1cccc(C)c1NC(=O)CN1CCN(CCCC(c2ccc(F)cc2)c2ccc(F)cc2)CC1` is 4.03 µM (active).

With `CCCCCCCC/C=C\CCCCCCCC(=O)N(C)CC(=O)O`, the Potency is 21.7 µM (active). On the same count and under the same terms, the figure for `CN(C)CCCN1c2ccccc2Sc2ccc(C(F)(F)F)cc21` is 7.5 µM (active). The same measure, in the same setting: to `NC1(c2ccc(-c3nc4ccn5c(=O)[nH]nc5c4cc3-c3ccccc3)cc2)CCC1` belongs 1.19 µM (active); to `Cc1c(C(=O)O)cccc1[N+](=O)[O-]`, 62.1 µM (active).

Regarding `C[C@@H]1CC[C@H]2C(C)(C)[C@H]3C[C@@]12CC[C@@]3(C)O`, the “activity change, negative = cytotoxicity” value was 25.7% (inactive). Consider `COc1ccc2sc(C(=O)Nc3nnn[nH]3)c(OC(C)C)c2c1`, for which the Potency is 30.5 µM (active). Same read-out and setting: to `CCOC(=O)N1CCC(=C2c3ccc(Cl)cc3CCc3cccnc32)CC1` belongs 8.41 µM (active) and 8.63 µM (active). Still for that read-out and setting: the figure for `O=C1Nc2ccc(Cl)cc2[C@@](C#CC2CC2)(C(F)(F)F)O1` is 26.6 µM (active); for `CCCCOc1ccc(C(=O)CCN2CCCCC2)cc1` it is 0.717 µM (active); for `CC(CN(C)C)CN1c2ccccc2CCc2ccccc21` (stereo not given) it is 11.4 µM (active). Same read-out and setting: to `CO[C@H]1C=CO[C@@]2(C)Oc3c(C)c(O)c4c(O)c(cc(O)c4c3C2=O)NC(=O)/C(C)=C\C=C/[C@H](C)[C@H](O)[C@@H](C)[C@@H](O)[C@@H](C)[C@H](OC(C)=O)[C@@H]1C` belongs “inactive and 13.8 µM (active)”; to `O=C1NCN(c2ccccc2)C12CCN(CCCC(c1ccc(F)cc1)c1ccc(F)cc1)CC2`, 6.68 µM (active). For `CN(C)c1ccc(N=Nc2ccccc2C(=O)O)cc1`, the “activity change, negative = cytotoxicity” value is 8.46% (inactive). Take `C[n+]1c2cc(N)ccc2cc2ccc(N)cc21` (tested in a mixture with another compound): the Potency was 5.96 µM (active). Turning to `CC(C)(C)C1=CC(=O)C=C(C(C)(C)C)C1=O`, the “activity change, negative = cytotoxicity” value is 2.66% (inactive). On the same count and under the same terms, to `O=C(O)CC(=O)O` belongs 12% (inactive); to `CC(C)=C1CC[C@@H](C)CC1=O`, 1.59% (inactive). As to `CN(C)CCCN1c2ccccc2CCc2ccccc21`, the Potency is 13.3 µM (active) and 8.63 µM (active). Same read-out and setting: to `CCCCNc1c(C(=O)OCC)c(C)nc2c1cnn2CC` belongs 21.1 µM (active). Regarding `CCCCCCCC/C=C\CCCCCCCC(=O)NCc1ccc(O)c(OC)c1`, the Potency was 13.3 µM (active). On the same count and under the same terms, the figure for `CCN(CC)CCOC(=O)C1(C2CCCCC2)CCCCC1` is 26.6 µM (active). Still for that read-out and setting: the figure for `CSc1ccc2c(c1)N(CCC1CCCCN1C)c1ccccc1S2` (stereo not given) is 5.96 µM (active) and 21.6 µM (active); for `COc1ccccc1OCCNCC(O)COc1cccc2[nH]c3ccccc3c12` (stereo not given) it is 26.6 µM (active). With `Oc1c(Br)cc(Br)c2cccnc12`, the Potency was 11.9 µM (active).

Turning to `c1cc2c3c(c1)ccc1cccc(c13)C2`, the “activity change, negative = cytotoxicity” value was -25% [at 95 µM] (inactive). For `CCN(CC)CCCN(c1ccccc1)C1Cc2ccccc2C1`, the Potency is 0.531 µM (active). As to `O=C(c1ccccc1)c1cc(Cl)ccc1O`, the “activity change, negative = cytotoxicity” value was -3.63% (inactive).

On to `CC(C(O)c1ccccc1)N(C)CCOC(c1ccccc1)c1ccccc1` (stereo not given), for which the Potency is 5.31 µM (active).
